KKLEB tox = counter-screen for CF NF-kB inhibitors: cytotoxicity; KKLEB CF airway cells viability, ATPlite luminescence, overnight; stronger effect = lower value; cells stimulated with P. aeruginosa culture filtrate; activity change (cytotoxicity), % at 5 µM; 360,000 tested, 0.36% active;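 active = corrected activity change at or below -50% at 5 µM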
HIF-2a inh = HIF-2a inhibition | AID 624352 | 786-0 RCC cells HIF-2a reporter, luciferase luminescence, overnight | 360,000 tested, 0.72% active | inhibition, % at 18.8 µM;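 active = inhibition of the luminescence signal of 40% or more relative to plate controls, in a single-dose primary screen at 18.75 µM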
LGR2 antag = blocks bursicon-induced cAMP signaling via Drosophila LGR2; inhibition, % at 9.99 µM; HEK293 LGR2, CRE-luciferase, bursicon-stimulated, 4 h; 380,000 tested, 0.35% active;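 active = drop in luminescence signal, shown as inhibition above about 50% in the replicate tests, limit read from the data, passing the limit was not always enough; inconclusive = probably only some replicates passing the limit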;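 also: agonist challenge used bursicon conditioned medium at about half maximal strength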
TWEAK Fn14 block = inhibitors of TWEAK-Fn14 interaction signaling; TWEAK-stimulated Fn14 reporter cells, luciferase luminescence, 8 h; inhibition, % at 10 µM; 360,000 tested, 2% active; AID 1159606; in the data active = inhibition above about 50%
CF NFkB block = inhibitors of cystic fibrosis induced NF-kB; KKLEB NF-kB-GFP reporter, PAF-induced, GFP fluorescence overnight; inhibition, % at 5 µM; 360,000 tested, 0.86% active; AID 588850;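 active = at least 50% inhibition at 5 µM, scaled per plate between neutral and stimulator controls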;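 also: PAF is a Pseudomonas aeruginosa culture filtrate used as stimulus; plate controls were PAF-stimulated DMSO wells for no effect and unstimulated DMSO wells for full effect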
hiPSC survival = hiPSC single-cell survival enhancement; ATPlite luminescence; 100% = ROCK inhibitor wells, 0% = DMSO; survival enhancement, % at 20 µM; 360,000 tested, 0.044% active; in the data active = survival enhancement above about 18%;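 also: cells exposed to compounds for 16 hours before the ATP read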
* = called active by the depositor; ? = inconclusive; . = no result shown. Sampled rows, rich in hits. Any-hit rate of the full collection: about 2.3%.

SMILES	KKLEB tox	HIF-2a inh	LGR2 antag	TWEAK Fn14 block	CF NFkB block	hiPSC survival
Cc1onc(-c2ccccc2Cl)c1C(=O)Nc1ccc(-c2nnc3n2CCCCC3)cc1	1.0	13.1	.	98.5*	15.2	1.5
O=c1nc(Nc2ccccc2)oc2ccccc12	-3.9	-246.4	-77.9	-16.7	1.2	0.0
CC(C)n1c(-c2ccc(N(C)C)cc2)nc2ccccc21	-1.8	-202.9	.	27.1	-1.5	-4.5
COc1ccc(C=C2C(=O)c3ccccc3C2=O)cc1O	-7.7	10.6	-21.2	-9.3	-7.8	-0.4
COc1cc([C@H]2[C@@H]3CCCC[C@]3(O)CCN2CC(=O)Nc2ccc(C)cc2)ccc1O	-6.0	-0.5	.	66.0*	-12.6	2.3
Cc1nc(-c2ccc(C(=O)Nc3cccc(F)c3)cc2)cs1	-25.1	-131.6	60.1*	91.9*	5.1	-0.5
C[C@@H]1CN([C@H](C)CO)C(=O)c2cccc(NS(C)(=O)=O)c2O[C@H]1CN(C)C(=O)Nc1cccc2ccccc12	.	.	-9.3	.	.	.
Cc1ccc(S(=O)(=O)N[C@@H]2CC[C@@H](CC(=O)NCc3ccccc3F)O[C@@H]2CO)cc1	.	.	-14.8	.	.	.
C=CCN1C(=O)N/C(=C/c2ccc(N3CCOCC3)o2)C1=O	.	.	3.0	.	.	.
CC1CCN(c2nc3nonc3nc2N2CCC(C)CC2)CC1	-9.8	15.6	.	-16.3	10.5	-2.2
O=C(Nc1nc(-c2ccccc2)cs1)c1ccc(N2CCOCC2)c([N+](=O)[O-])c1	-17.2	-14.6	.	105.8*	8.4	-0.3
COC(=O)C1=C(C)N(Cc2ccc(C(F)(F)F)cc2)C(=NCc2ccccc2)NC1c1cccc(Cl)c1 (stereo not drawn)	.	.	53.0*	.	.	.
C[C@@H]1CN([C@H](C)CO)C(=O)c2cccc(NS(=O)(=O)c3ccc(Cl)cc3)c2O[C@@H]1CN(C)Cc1ccc(-c2ccccc2)cc1	.	.	1.4	.	.	.
CN1CCN(C(=O)c2ccccc2N(Cc2ccccc2)S(C)(=O)=O)CC1	1.2	14.8	.	72.0*	0.4	3.8
C[C@@H](CO)NC(=O)c1ccc2c3n(nc2c1)-c1ccccc1CO3	-15.0	-42.1	?	52.5*	-39.3	-5.7
O=C(NCC[C@H]1CC[C@H](NS(=O)(=O)c2ccccc2)[C@@H](CO)O1)c1cc(Cl)cc(Cl)c1	.	.	-7.2	.	.	.
N#Cc1sc2nc3c(c(-c4ccco4)c2c1N)CCCC3	4.8	2.6	.	-10.4	12.1	4.1
CNC(=S)N/N=C1\C(=O)c2cccc3cccc1c23	-1.4	-38.1	.	96.9*	-84.8	-1.3
CCOc1ccc(C(c2c(NC(=O)c3ccco3)sc(C)c2C)N2CCOCC2)cc1 (stereo not drawn)	7.8	-33.5	21.7	66.5*	3.7	-4.6
c1ccc(-c2cnc(-c3ccccc3)nc2)cc1	-16.3	-297.5	55.8*	66.9*	-8.0	-2.3
O=C(Nc1nc2ccccc2s1)c1ccc(N2CCCCC2)c([N+](=O)[O-])c1	12.4	-87.2	.	81.1*	2.9	1.1
COc1cccc(CN(C)C[C@H]2OCc3cn(nn3)CCCC(=O)N([C@@H](C)CO)C[C@H]2C)c1	.	.	-7.0	.	.	.
CC(C)NC(=O)N(C)C[C@@H]1Oc2ccc(NS(=O)(=O)c3cn(C)cn3)cc2C(=O)N([C@@H](C)CO)C[C@H]1C	.	.	-2.5	.	.	.
Cc1ccc(C(=O)Nc2ccc3ccccc3c2)cc1	-43.9	-120.7	.	87.1*	-26.5	-0.9
C[C@H]1CCCCO[C@H](CN(C)CC2CCCCC2)[C@@H](C)CN([C@@H](C)CO)C(=O)c2cc(NC(=O)NC3CCCCC3)ccc2O1	.	.	-0.9	.	.	.
SMILES	KKLEB tox	HIF-2a inh	LGR2 antag	TWEAK Fn14 block	CF NFkB block	hiPSC survival
CCCc1cc(C(=O)Nc2ccc(C(=O)c3ccccc3)cc2)n(C)n1	-9.1	10.6	13.4	26.8	5.9	-0.4
CC(=O)/C(C#N)=C1\NC(=O)C(Cc2ccccc2C)S1 (stereo not drawn)	6.3	-41.0	3.4	11.6	2.5	-0.2
CO[C@H]1CN(C)C(=O)c2cc(NC(=O)C3CCCC3)ccc2OC[C@H](C)NC[C@H]1C	.	.	-7.7	.	.	.
CC(C)(C)c1ccc(C(=O)Nc2cnccn2)cc1	-36.8	-97.4	.	60.7*	22.4	-4.7
O=C(Nc1ccc(S(=O)(=O)N2CCOCC2)cc1)c1cc(S(=O)(=O)N2CCOCC2)ccc1Cl	8.3	14.8	-4.8	12.3	-21.4	1.0
CCc1ccc(NC(=O)c2noc3c2CCC3)cc1	-5.6	8.5	.	72.7*	-12.9	1.3
O=C1S/C(=C\c2ccc(N3CCOCC3)o2)C(=O)N1Cc1ccc(F)cc1	-23.3	-20.8	.	51.9*	-5.7	0.5
CC(C)(C)OC(=O)NCCCCCNC(=O)c1[nH]cnc1C(=O)Nc1cc(Br)ccc1F	-5.1	-8.5	17.2	76.3*	5.7	4.3
COc1ccc(O)c(C(=O)CC(=O)c2ccc(F)cc2)c1	-31.0	10.1	74.6*	84.7*	-11.5	-6.3
C[C@H](CO)N1C[C@H](C)[C@H](CN(C)C(=O)Cc2ccccn2)Oc2cc(C#Cc3ccccc3)ccc2S1(=O)=O	.	.	2.7	.	.	.
C[C@@H]1CN([C@H](C)CO)C(=O)c2cc(-c3ccccc3F)cnc2O[C@H]1CN(C)Cc1ccc(F)cc1	.	.	-6.4	.	.	.
Cc1ccnc(NC(=O)/C=C/c2ccccc2Cl)c1	-17.9	-60.6	25.2	64.5*	3.3	-4.5
Cc1ccc2oc(C(=O)N3CCN(c4cccc(C)n4)CC3)c(C)c2c1	-0.5	-120.6	-13.9	69.3*	-4.8	0.5
O=C(NCc1cccnc1)c1c[nH]c2cc3c(cc2c1=O)OCCO3	-17.7	-75.5	.	69.6*	27.6	-4.5
COC(=O)c1[nH]c2ccccc2c1NC(=O)CN1CCCCCC1	-8.9	1.5	.	6.1	2.5	-0.7
O=C(C[C@@H]1C=C[C@H](NC(=O)c2ccccn2)[C@@H](CO)O1)NCc1cccc(F)c1	.	.	-22.2	.	.	.
COc1ccc(-c2c(C)nc3c(-c4ccc(F)cc4)cnn3c2N)cc1	-9.8	-170.4	-74.4	46.4	5.6	-0.5
COc1ccc(-c2cnc3c(NC=O)cc(-c4ccc(F)cc4)cn23)cc1OC	-52.2*	22.0	-25.7	15.4	65.8*	-4.7
